Test results from PubChem BioAssay (Tox21).
Several values for one entry are separate records, joined by “and”; a condition that tells them apart may be missing. Identical values can stand only once. Inconclusive results are not listed. A structure can be active in one record and inactive in another. Activity calls are given as the source filed them. The call rests on the fitted dose curve; in most records, active means well fitted cell-killing curve with a large enough effect in the repeat runs; inconclusive means weak or mixed curves, or effect the other way; inactive means no such curve, though single readings can be large or run the other way.

assay: qHTS assay to identify small molecule antagonists of the thyroid receptor (TR) signaling pathway - cell viability counter screen (AID 743064); conditions: GH3.TRE-Luc viability, CellTiter-Fluor, 24 h; series mostly up to 70.3 µM; activity change, negative = cytotoxic: at the top concentration; further: nearly all actives have a fitted effect of over 50% in size
From the text: National Center for Advancing Translational Sciences [NCATS]
NIH Chemical Genomics Center [NCGC]
U.S. Environmental Protection Agency [EPA]
National Institutes of Environmental Health Sciences [NIEHS]
National Toxicology Program [NTP]
U.S. Food and Drug Administration [FDA]
Thyroid receptor (TR), a nuclear hormone receptor, plays an important role in development, proliferation, differentiation, metabolism, brain function, and cardiovascular system. […] To profile the Tox21 10K compound library in TR signaling, a cell-based GH3-TRE-Luc assay (GH3.TRE-Luc cell line, developed by the laboratory of Dr. Albertinka J. Murk, Wageningen University) was used to measure the inhibition of TR. GH3 (rat pituitary tumor) cells stably expressing a TR activity sensor consisting of two TR response elements and a luciferase reporter gene. The cytotoxicity of the Tox21 compound library against the GH3.TRE-Luc cell line was tested in parallel by measuring the cell viability using CellTiter-Fluor assay (Promega, Madison, WI) in the same wells.
Tox21 Assay Protocol Summary:
GH3.TRE-Luc cells were dispensed at 1500 cells/4 uL/well into 1536-well white solid bottom plates using a Multidrop Combi dispenser (Thermo Fisher Scientific Inc., Waltham, MA). After the assay plates were incubated at 37 C for 4 hours, 23 nL of library compound or DMSO controls was transferred to the assay plates by a pintool station (Kalypsys, San Diego, CA), followed by addition of 1 ul of T3 (1 nM, final concentration in the wells) to stimulate TR transactivation. The assay plates were incubated at 37 C for 23.5 h, and then 1 uL of CellTiter-Fluor reagent (Promega, Madision, WI) of measuring cytotoxicity was added to each well using a Bioraptr Flying Reagent Dispenser (FRD) workstation (Beckman Coulter, Indianapolis, IN, USA). The plates were incubated at 37C and 5% CO2 for additional 30 min, and fluorescence intensity was measured by a ViewLux plate reader (PerkinElmer, Shelton, CT).
On the % scale 0 is the no-effect control and ±100 the full control effect; potency means the concentration at half of the fitted maximal effect.

Row | SMILES | activity change, negative = cytotoxic | Potency
1 | ClCc1ccccc1 | -1.07% (inactive) | –
2 | CCOC(=O)C(Cl)C(C)=O (stereo not given) | 4.44% [at 95 µM] (inactive) | –
3 | CNC(C)Cc1ccccc1OC (stereo not given) | -16.6% (inactive) | –
4 | C=CC(=O)OCC(C)O (stereo not given) | -21.2% [at 95 µM] (inactive) | –
5 | c1cc2ccc3cccc4ccc(c1)c2c34 | 13.1% [at 95 µM] (inactive) | –
6 | C/C=C/C=O | 11.2% (inactive) | –
7 | C(=NC1CCCCC1)=NC1CCCCC1 | – | inactive and 27.3 µM (active)
8 | O=C1C(=O)c2cccc3cccc1c23 | -27.1% (inactive) | –
9 | OC(c1ccc(Cl)cc1)(c1ccc(Cl)cc1)c1cccnc1 | – | 61.1 µM (active)
10 | CN1C[C@H](CNC(=O)OCc2ccccc2)C[C@@H]2c3cccc4c3c(cn4C)C[C@H]21 | – | 9.44 µM (active)
11 | N#CCC#N | – | 61.1 µM (active)
12 | S=C=NCc1ccccc1 | -1.19% [at 95 µM] (inactive) | –
13 | ClCC(Br)CBr (stereo not given) | 2.59% (inactive) | –
14 | COc1c(C(C)(C)C)cc([N+](=O)[O-])c(C)c1[N+](=O)[O-] | -21.3% (inactive) | –
15 | O=C(CCl)c1ccc(Cl)cc1Cl | – | 1.33 µM (active) and 4.33 µM (active) and inactive
16 | C[C@H]1CNCCc2ccc(Cl)cc21 | -12.8% (inactive) | –
17 | COC(=O)C(C)N(C(=O)Cc1ccccc1)c1c(C)cccc1C (stereo not given) | -3.04% (inactive) | –
18 | C=CC(=O)OCC(C)C | 12.2% (inactive) | –
19 | IC(I)=C(I)I | – | 7.7 µM (active)
20 | C=CC(=O)OC(C)(C)C | 5.62% (inactive) | –

Row | SMILES | activity change, negative = cytotoxic | Potency
21 | C=CC(=O)OC | 3.77% [at 95 µM] (inactive) | –
22 | C=CCC1([C@H](C)CCC)C(=O)NC(=O)NC1=O | 9.52% (inactive) | –
23 | CCCCN=C=O | 12.2% (inactive) | –
24 | Cc1ccc2ccccc2c1 | 6.41% (inactive) | –
25 | OCCCBr | – | 54.5 µM (active)
26 | COC(N)=O | 4.48% (inactive) | –
27 | CC(Cl)C(C)Cl (stereo not given) | -7.1% (inactive) | –
28 | Cc1ccc(-c2c(Cl)nc(C#N)n2S(=O)(=O)N(C)C)cc1 | – | 54.4 µM (active)
29 | ClCCCCBr | -1.97% [at 95 µM] (inactive) | –
30 | O=C(O)CC(Cl)C(=O)O (stereo not given) | -31.2% [at 95 µM] (inactive) | –
31 | Cc1cc(=O)[nH]o1 | 1.16% [at 95 µM] (inactive) | –
32 | Cn1cc[n+](C)c1 (tested in a mixture with another compound) | 29.9% [at 95 µM] (inactive) | –
33 | Clc1cc(Cl)c(Cl)c(Cl)c1 | -2.19% (inactive) | –
34 | O=C(C(Cl)(Cl)Cl)C(Cl)(Cl)Cl | 2.95% [at 95 µM] (inactive) | –
35 | O=C(O)C1(c2ccc3c(c2)OC[C@H](Cc2ccc(-c4ccccc4)cc2)[C@H]3O)CCCC1 | – | 61.1 µM (active)
36 | O=C(O)c1ccccc1C(=O)Nc1cccc2ccccc12 | -4.77% (inactive) | –
37 | CCCCCCCCCCOC(=O)c1ccccc1C(=O)OCCCCCCCCCC | -0.717% (inactive) | –
38 | CCOC(=O)[C@]1(c2ccccc2)Oc2ccccc2[C@@H]1N | – | 68.6 µM (active)
39 | Cl/C=C\C[N+]12CN3CN(CN(C3)C1)C2 | -7.16% (inactive) | –
40 | [CH3][Sn]([CH3])([Cl])[Cl] | – | 55.4 µM (active) and inactive
